This note sets out measurements from PubChem BioAssay (Tox21).

Test [1] is described as follows: qHTS assay to identify small molecule antagonists of the sonic hedgehog signaling (Shh) pathway (AID 1259369; calls by dose curve; further: nearly all actives have a fitted effect of over 45% in size; further: potency means the concentration at half of the fitted maximal effect). An outline of the steps: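 NIH/3T3-derived 3T3Gli1-Luc cells with stably integrated Gli1-Luc reporter were preincubated 4hr at 37 C, then given compounds in DMSO plus Shh conditioned medium and incubated 24hr. Firefly luciferase luminescence read after 30min reagent at room temperature.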

For test [2], the target named is Estrogen receptor beta (Homo sapiens) (UniProt Q92731). The experiment in a line: qHTS assay to identify small molecule antagonists of the estrogen receptor beta (ER-beta) signaling pathway (AID 1259378; active means well fitted inhibition curve with a large enough effect in the signal ratio in the repeat runs, not every such curve was filed as active; the % refers to the signal ratio; further: potency means the concentration at half of the fitted maximal effect). The method, boiled down: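 ER-beta-UAS-bla HEK293T cells in 2% charcoal-stripped FBS medium treated with compound plus 1nM final 17-beta-estradiol for 16 hr at 37C. Beta-lactamase reporter read by FRET substrate fluorescence after 2 hours at room temperature.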
Estrogen receptor beta (Homo sapiens), sequence (Q92731 whole entry, looked up): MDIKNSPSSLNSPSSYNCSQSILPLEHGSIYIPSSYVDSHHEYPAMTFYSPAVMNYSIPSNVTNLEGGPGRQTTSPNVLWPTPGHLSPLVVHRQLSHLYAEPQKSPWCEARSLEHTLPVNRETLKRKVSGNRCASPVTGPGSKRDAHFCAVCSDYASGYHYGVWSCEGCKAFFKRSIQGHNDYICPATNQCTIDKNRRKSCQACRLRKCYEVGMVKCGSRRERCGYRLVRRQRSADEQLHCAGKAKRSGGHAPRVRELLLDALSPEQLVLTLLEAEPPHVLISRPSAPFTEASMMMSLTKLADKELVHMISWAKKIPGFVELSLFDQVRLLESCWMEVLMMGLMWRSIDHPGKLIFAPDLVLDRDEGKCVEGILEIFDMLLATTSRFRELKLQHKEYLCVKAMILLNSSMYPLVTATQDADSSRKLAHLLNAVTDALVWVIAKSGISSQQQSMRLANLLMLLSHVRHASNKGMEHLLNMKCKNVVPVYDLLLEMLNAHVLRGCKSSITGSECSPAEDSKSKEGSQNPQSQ

A short description of test [3]: qHTS assay to identify small molecule agonists of the androgen receptor (AR) signaling pathway in the presence of an antagonist - cell viability counter screen (AID 1259379). Further: nearly all actives have a fitted effect of over 25% in size. Further: potency means the concentration at half of the fitted maximal effect. On activity change, negative = cytotoxicity: series mostly up to about 92 µM. The method, boiled down: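 MDA-kb2 human breast carcinoma cells (stable MMTV-luciferase, AR/GR responsive) were seeded 3,000 cells/well, pre-incubated 5 hr at 37C without CO2, then given 3.0uM nilutamide and compounds at 15 concentrations for 16 hr. Viability was read by CellTiter-Fluor fluorescence.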

The nature of test [4]: qHTS assay to identify small molecule agonists of the estrogen receptor beta (ER-beta) signaling pathway - cell viability counter screen (AID 1259380). Further: nearly all actives have a fitted effect of over 30% in size. Further: potency means the concentration at half of the fitted maximal effect. The method, boiled down: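 ER-beta-UAS-bla HEK293T cells in medium with 2% charcoal-stripped FBS were preincubated 6 hr at 37C, dosed with compound in DMSO for 16 hr, then after the bla read, CellTiter-Glo was added for 30 min at room temperature; luminescence recorded.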

Test [5] is described as follows: qHTS assay to identify small molecule antagonists of the estrogen receptor beta (ER-beta) signaling pathway - cell viability counter screen (AID 1259382). Further: nearly all actives have a fitted effect of over 55% in size. Further: potency means the concentration at half of the fitted maximal effect. On activity change, negative = cytotoxicity: series mostly up to about 92 µM. An outline of the steps: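 ER-beta-UAS-bla HEK293T cells (2,000/well, 2% charcoal-stripped FBS) were pre-incubated 6 hr at 37C, then given compound plus 1nM final 17-beta-estradiol for 16 hr. Viability was read in the same wells by CellTiter-Glo luminescence after 30 min at room temperature.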

The target in test [6] is Estrogen receptor (Homo sapiens) (UniProt P03372). The test can be described thus: qHTS assay to identify small molecule agonists of the estrogen receptor alpha (ER-alpha) signaling pathway in the presence of an antagonist (AID 1259383; calls by dose curve; further: top concentration of the series differs between compounds; nearly all actives have a fitted effect of over 15% in size). An outline of the steps:
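VM7Luc4E2 cells (endogenous full-length ER-alpha, 4×ERE-luciferase) were precultured 5 days in phenol red-free medium with 10% charcoal-stripped FBS, given 10.0nM ICI-182,780 (final), then treated with compounds at 15 concentrations for 22hr at 37C; luminescence read with ONE-Glo.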

Test [7] is described as follows: qHTS assay to identify small molecule agonists or antagonists of the thyroid stimulating hormone receptor (TSHR) signaling pathway - wild type cell line counter screen (AID 1259384; calls by dose curve). The method, boiled down: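 Wild-type Hek293 cells, 800/well, 18 h at 37C, then compound with Ro20-1724 for 30 min RT. cAMP by HTRF (cAMP-d2/anti-cAMP cryptate), 1 h RT, fluorescence read. 15 concentrations, triplicates.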

A short description of test [8]: qHTS assay to identify small molecule agonists of the estrogen receptor alpha (ER-alpha) signaling pathway in the presence of an antagonist - cell viability counter screen (AID 1259386).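 Further: cells exposed to compounds for 22 h at 37 °C before the viability read; nearly all actives have a fitted effect of over 30% in size.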 Further: potency means the concentration at half of the fitted maximal effect. On activity change, negative = cytotoxicity: series mostly up to about 92 µM. An outline of the steps: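 VM7Luc4E2 cells (endogenous full-length ER-alpha, 4×ERE-luciferase) were held 5 days in phenol red-free medium with 10% charcoal-stripped FBS, plated, then given 10.0nM ICI-182,780 and compounds at 15 concentrations for 22hr at 37C; viability read by CellTiter-Fluor fluorescence.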

Test [9] concerns the target Progesterone receptor (Homo sapiens) (UniProt P06401). The test can be described thus: qHTS assay to identify small molecule antagonists of the progesterone receptor (PR) signaling pathway (AID 1346795; active means well fitted inhibition curve with a large enough effect in the signal ratio in the repeat runs, not every such curve was filed as active; the % refers to the signal ratio). The method, boiled down: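 Fluorescence intensity measured 2 hr after adding beta-lactamase FRET substrate to PR-UAS-bla HEK293T cells that had been co-treated 16 hr with compound and 1 nM R5020 (final concentration) in 2% charcoal-stripped FBS.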

A short description of test [10]: qHTS assay to identify small molecule antagonists of the progesterone receptor (PR) signaling pathway - cell viability counter screen (AID 1346798). Further: series mostly up to about 92 µM; nearly all actives have a fitted effect of over 50% in size. An outline of the steps: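 CellTiter-Glo luminescence; PR-UAS-bla HEK293T, 3,000 cells/well; compound + R5020, 16 hr, 37C/5% CO2; 30 min RT before read.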
Test [11] can be described thus: qHTS assay to identify small molecule agonists of the progesterone receptor (PR) signaling pathway - cell viability counter screen (AID 1346799; calls by dose curve; further: nearly all actives have a fitted effect of over 45% in size; further: potency means the concentration at half of the fitted maximal effect). The method, boiled down:
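In parallel with the beta-lactamase readout, cytotoxicity toward PR-UAS-bla HEK293T cells was measured by CellTiter-Glo luminescence following 16 hr compound incubation in 2% charcoal-stripped FBS medium.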

Test [12] is described as follows: qHTS assay to identify small molecule antagonists of the TGF-beta/Smad signaling pathway - cell viability counter screen (AID 1346824). Further: nearly all actives have a fitted effect of over 50% in size. An outline of the steps: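 SBE-bla HEK 293T cells, incubated overnight, then compound plus 0.25 ng/mL TGF-beta1 (stock added) for 5 hr at 37 C. Viability was read in the same wells by CellTiter-Glo luminescence after 30 min at room temperature.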

Test [13] is described as follows: qHTS assay to identify small molecule agonists of the TGF-beta/Smad signaling pathway - cell viability counter screen (AID 1346829). Further: top concentration of the series differs between compounds; nearly all actives have a fitted effect of over 45% in size. An outline of the steps:
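Here the cytotoxicity of library compounds is measured in SBE-bla HEK 293T cells treated for 5 hr, using CellTiter-Glo added to wells already read for the beta-lactamase reporter.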

Test [14] can be described thus: qHTS assay to identify small molecule agonists of the TGF-beta/Smad signaling pathway (AID 1346859; active means well fitted activation curve with a large enough effect in the signal ratio in the repeat runs, not every such curve was filed as active; the % refers to the signal ratio; further: series mostly up to about 77 µM). The method, boiled down: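 After overnight seeding, SBE-bla HEK 293T cells are dosed with compounds in DMSO and kept 5 hr at 37 C, 5% CO2. LiveBLAzer-type FRET substrate is then applied for 2 hr at room temperature.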
The target of test [15] is Thyrotropin-releasing hormone receptor (Homo sapiens) (UniProt P34981). The experiment in a line: qHTS assay to identify small molecule antagonists of the thyrotropin-releasing hormone receptor (TRHR) signaling pathway (AID 1346877; active means well fitted inhibition curve with a large enough effect in the repeat runs, not every such curve was filed as active; further: series mostly up to about 51 µM). The method, boiled down: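 TRHR-expressing HEK293 cells were seeded, cultured 18 h at 37 °C, then loaded with calcium dye for 2 h. Compounds were pre-incubated 5 min at room temperature before 1 nM TRH (final) was added, and kinetic fluorescence was recorded for 3 min.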
Thyrotropin-releasing hormone receptor (Homo sapiens), sequence (P34981 whole entry, looked up): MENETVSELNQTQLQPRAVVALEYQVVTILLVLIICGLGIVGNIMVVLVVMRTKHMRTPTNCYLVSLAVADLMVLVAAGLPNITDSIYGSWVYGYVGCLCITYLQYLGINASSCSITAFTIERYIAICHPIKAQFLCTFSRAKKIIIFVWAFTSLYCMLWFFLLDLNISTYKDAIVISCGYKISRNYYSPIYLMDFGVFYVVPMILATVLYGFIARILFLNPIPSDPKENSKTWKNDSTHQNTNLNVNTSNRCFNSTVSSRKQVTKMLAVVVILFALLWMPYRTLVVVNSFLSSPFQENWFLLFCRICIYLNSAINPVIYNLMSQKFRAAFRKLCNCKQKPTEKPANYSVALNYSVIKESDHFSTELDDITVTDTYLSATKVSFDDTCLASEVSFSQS

Test [16] shares this target. The test can be described thus: qHTS assay to identify small molecule agonists of the thyrotropin-releasing hormone receptor (TRHR) signaling pathway (AID 1346891; calls by dose curve; further: series mostly up to about 58 µM). An outline of the steps:
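Compounds were tested as agonists at 15 concentrations, in triplicate, on TRHR-Hek293 cells; calcium-sensitive dye fluorescence was recorded for 3 min following addition.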

Test [17] addresses Estrogen receptor beta (Homo sapiens) (UniProt Q92731). The test can be described thus: qHTS assay to identify small molecule agonists of the estrogen receptor beta (ER-beta) signaling pathway (AID 1259377; active means well fitted activation curve with a large enough effect in the signal ratio in the repeat runs, not every such curve was filed as active; the % refers to the signal ratio). The method, boiled down:
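qHTS in ER-beta-UAS-bla HEK293T cells: 6 hr settling, then 16 hr compound at 37C, then LiveBLAzer substrate 2 h at RT before fluorescence reading.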

Test [18] deals with Progesterone receptor (Homo sapiens) (UniProt P06401). The experiment in a line: qHTS assay to identify small molecule agonists of the progesterone receptor (PR) signaling pathway (AID 1346784; calls by dose curve; further: nearly all actives have a fitted effect of over 30% in size). The method, boiled down:
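Fluorescence from LiveBLAzer B/G FRET substrate cleavage (2 hr, RT) reported PR activation in PR-UAS-bla HEK 293T cells treated 16 hr at 37C/5% CO2 with compounds; medium contained 2% charcoal-stripped FBS.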

Test [19] concerns the target Thyrotropin receptor (Homo sapiens) (UniProt P16473). The test can be described thus: qHTS assay to identify small molecule antagonists of the thyroid stimulating hormone receptor (TSHR) signaling pathway (AID 1259385; calls by dose curve; further: nearly all actives have a fitted effect of over 20% in size). An outline of the steps:
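TSHR-HEK293 cells (800/well) plated 18 h, then compounds with Ro20-1724 and TSH at 1.5 ng/mL final, 30 min at room temperature. cAMP quantified by HTRF (cAMP-d2/anti-cAMP-cryptate, 1 h); 15 concentrations in triplicate.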

The target of test [20] is Androgen receptor (Homo sapiens) (UniProt P10275). The experiment in a line: qHTS assay to identify small molecule agonists of the androgen receptor (AR) signaling pathway in the presence of an antagonist (AID 1259381; calls by dose curve; further: nearly all actives have a fitted effect of over 15% in size). The method, boiled down: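 MDA-kb2 human breast carcinoma cells carrying an MMTV-luciferase reporter (AR- and GR-responsive) were treated with compounds at 15 concentrations plus 3.0uM final nilutamide for 16hr at 37C without CO2; luminescence was read after ONE-Glo addition.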
Androgen receptor (Homo sapiens), sequence (P10275 whole entry, looked up): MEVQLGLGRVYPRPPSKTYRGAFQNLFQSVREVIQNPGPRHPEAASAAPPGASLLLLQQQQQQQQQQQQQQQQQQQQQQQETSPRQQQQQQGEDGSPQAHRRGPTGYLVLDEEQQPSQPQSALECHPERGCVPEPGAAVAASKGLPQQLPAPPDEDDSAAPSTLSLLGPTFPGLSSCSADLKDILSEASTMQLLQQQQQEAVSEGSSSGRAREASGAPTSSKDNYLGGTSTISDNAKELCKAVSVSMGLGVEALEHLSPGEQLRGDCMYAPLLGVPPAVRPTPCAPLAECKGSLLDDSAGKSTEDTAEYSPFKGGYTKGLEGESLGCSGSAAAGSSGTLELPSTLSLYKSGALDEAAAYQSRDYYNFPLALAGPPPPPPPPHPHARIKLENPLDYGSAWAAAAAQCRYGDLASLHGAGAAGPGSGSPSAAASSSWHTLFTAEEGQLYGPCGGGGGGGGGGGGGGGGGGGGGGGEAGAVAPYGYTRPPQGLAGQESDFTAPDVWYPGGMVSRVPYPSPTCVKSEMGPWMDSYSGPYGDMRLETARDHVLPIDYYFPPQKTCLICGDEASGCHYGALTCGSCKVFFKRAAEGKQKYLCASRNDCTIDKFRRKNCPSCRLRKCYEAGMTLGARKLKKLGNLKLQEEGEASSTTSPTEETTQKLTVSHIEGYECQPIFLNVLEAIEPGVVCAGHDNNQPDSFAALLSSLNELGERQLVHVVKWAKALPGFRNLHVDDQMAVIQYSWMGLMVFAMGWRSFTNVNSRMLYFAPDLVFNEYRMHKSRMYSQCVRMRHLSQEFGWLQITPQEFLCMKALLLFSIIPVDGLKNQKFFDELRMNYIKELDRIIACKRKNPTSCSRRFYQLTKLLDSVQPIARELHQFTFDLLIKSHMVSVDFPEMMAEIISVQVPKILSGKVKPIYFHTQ

Values without a mark were called inactive. Records with an inconclusive call do not appear. The source made the active and inactive calls. Unless noted, the call rests on the fitted dose curve; in most records, active means well fitted curve in the direction sought with a large enough effect in the repeat runs; inconclusive means weak or mixed curves; inactive means no such curve, though single readings can be large; an effect the other way counts as inactive or inconclusive.
On the % scale 0 is the no-effect control and ±100 the full control effect.

Estrogen receptor (Homo sapiens), sequence (P03372 whole entry, looked up): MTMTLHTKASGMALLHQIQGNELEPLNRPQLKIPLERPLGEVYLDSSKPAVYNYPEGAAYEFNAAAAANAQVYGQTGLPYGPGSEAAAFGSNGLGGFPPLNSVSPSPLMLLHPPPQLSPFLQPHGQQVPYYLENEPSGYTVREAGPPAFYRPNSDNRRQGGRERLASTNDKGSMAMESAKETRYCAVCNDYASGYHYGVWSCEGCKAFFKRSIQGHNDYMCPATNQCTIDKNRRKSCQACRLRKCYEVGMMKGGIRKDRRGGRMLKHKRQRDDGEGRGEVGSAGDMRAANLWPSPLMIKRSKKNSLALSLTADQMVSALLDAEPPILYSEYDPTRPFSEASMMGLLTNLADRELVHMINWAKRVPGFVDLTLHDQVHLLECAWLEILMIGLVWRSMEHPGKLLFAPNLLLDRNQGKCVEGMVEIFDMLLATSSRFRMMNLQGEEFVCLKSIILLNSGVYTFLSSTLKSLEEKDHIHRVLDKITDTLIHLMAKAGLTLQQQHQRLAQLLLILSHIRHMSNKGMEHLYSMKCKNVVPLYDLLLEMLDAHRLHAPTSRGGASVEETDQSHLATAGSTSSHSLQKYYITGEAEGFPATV
Progesterone receptor (Homo sapiens), sequence (P06401 whole entry, looked up): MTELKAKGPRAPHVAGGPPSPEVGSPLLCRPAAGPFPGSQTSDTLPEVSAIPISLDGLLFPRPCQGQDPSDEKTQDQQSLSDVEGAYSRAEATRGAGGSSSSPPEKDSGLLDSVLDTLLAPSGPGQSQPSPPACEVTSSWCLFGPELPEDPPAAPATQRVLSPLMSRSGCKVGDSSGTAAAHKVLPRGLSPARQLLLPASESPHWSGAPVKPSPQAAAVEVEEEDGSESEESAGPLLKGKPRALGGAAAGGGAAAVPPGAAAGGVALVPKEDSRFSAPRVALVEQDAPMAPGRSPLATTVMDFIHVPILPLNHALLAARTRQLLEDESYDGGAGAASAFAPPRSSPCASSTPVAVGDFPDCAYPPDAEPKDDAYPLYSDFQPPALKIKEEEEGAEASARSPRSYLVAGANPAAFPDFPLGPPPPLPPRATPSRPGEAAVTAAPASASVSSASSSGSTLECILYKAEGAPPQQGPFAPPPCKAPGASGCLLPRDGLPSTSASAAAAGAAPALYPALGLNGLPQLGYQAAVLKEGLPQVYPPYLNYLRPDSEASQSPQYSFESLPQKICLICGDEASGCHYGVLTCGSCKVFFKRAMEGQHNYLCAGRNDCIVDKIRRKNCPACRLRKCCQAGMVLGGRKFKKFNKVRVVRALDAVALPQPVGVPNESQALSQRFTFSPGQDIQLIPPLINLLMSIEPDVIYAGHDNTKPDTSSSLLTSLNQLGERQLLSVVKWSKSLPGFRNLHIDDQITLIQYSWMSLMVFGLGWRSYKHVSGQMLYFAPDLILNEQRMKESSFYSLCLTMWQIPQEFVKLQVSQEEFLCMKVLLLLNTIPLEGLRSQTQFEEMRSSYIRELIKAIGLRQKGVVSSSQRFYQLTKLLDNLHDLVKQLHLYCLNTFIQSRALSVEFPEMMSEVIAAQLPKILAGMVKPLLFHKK
Thyrotropin receptor (Homo sapiens), sequence (P16473 whole entry, looked up): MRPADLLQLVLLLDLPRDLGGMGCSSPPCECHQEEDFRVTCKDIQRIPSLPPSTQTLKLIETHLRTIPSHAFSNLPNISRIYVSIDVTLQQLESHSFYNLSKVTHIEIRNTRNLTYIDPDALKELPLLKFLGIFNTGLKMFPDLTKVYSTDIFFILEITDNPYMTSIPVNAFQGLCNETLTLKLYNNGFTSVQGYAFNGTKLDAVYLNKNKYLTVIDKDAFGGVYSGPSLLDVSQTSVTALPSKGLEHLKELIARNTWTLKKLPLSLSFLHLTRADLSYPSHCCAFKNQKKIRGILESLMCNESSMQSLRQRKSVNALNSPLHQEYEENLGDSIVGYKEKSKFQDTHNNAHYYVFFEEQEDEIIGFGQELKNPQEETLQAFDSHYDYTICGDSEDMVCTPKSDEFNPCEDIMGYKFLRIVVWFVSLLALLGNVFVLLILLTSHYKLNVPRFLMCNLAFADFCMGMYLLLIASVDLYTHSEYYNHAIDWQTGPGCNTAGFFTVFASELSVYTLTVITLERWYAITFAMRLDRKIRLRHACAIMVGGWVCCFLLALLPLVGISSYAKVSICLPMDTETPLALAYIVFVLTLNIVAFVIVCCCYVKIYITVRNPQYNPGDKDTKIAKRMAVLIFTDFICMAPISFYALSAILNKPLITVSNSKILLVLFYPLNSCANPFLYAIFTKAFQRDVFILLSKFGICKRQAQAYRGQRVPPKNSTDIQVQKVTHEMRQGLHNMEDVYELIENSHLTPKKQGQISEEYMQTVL

In the case of `NCC(=O)O`, the activity change, negative = inhibition is 20.6% [at 19 µM] in test [1] and 9.41% [at 18.9 µM] in [9]. Also, the figures for the activity, negative = inhibition in test [2] and in test [15] were 10% [at 19 µM] and -3.84% [at 10.5 µM], respectively. Also, the activity change, negative = cytotoxicity in test [3] was 0.351% [at 19 µM]; in test [4], 4.31% [at 19 µM]; in test [5], -1.05% [at 19 µM]; in test [8], 6.54% [at 19 µM]; in test [10], -3.8% [at 18.9 µM]; in test [11], 27.9% [at 19 µM]. Moreover, in [13], the activity change, negative = cytotoxicity is 0.104% [at 15.8 µM]. In addition, the Potency result in test [6] was “inactive”. Further, the cAMP activity change in test [7] was -6.62% [at 18.9 µM, stronger effect = higher value]. Further, the viability change, negative = cytotoxic in test [12] is -5.27% [at 15.8 µM]. The activation is -0.809% [at 15.8 µM] in test [14] and -0.0833% [at 11.8 µM] in test [16].
For `CN(Cc1ccc(C(C)(C)C)cc1)Cc1cccc2ccccc12`, the Potency entry in [1], in [17], in test [3], in test [6], in test [8] and in test [18] was “inactive” in each case. Besides, the Potency result in test [9], in [14] and in [16] was “inactive” throughout. The results for the Potency in test [4], in [5] and in [11] were 26.6 µM (active), 23.7 µM (active) and 10.6 µM (active), respectively. The call in test [13] and in test [15] was inactive.
On to `CCN(CC)c1ccc2c(-c3ccccc3C(=O)O)c3ccc(=[N+](CC)CC)cc-3oc2c1`, for which the Potency in [1] was 34.4 µM (active); in test [3], 9.69 µM (active); in [4] it was 8.63 µM (active); in test [8] it was 6.11 µM (active). In addition, the Potency result in test [17], in [6], in test [9], in test [10], in test [12] and in [14] was “inactive” in each case. Moreover, the compound was called inactive in test [13] and in test [15].
With `Nc1ncn([C@H]2C[C@H](O)[C@@H](CO)O2)c(=O)n1`, the Potency entry in [1], in test [17], in test [3], in test [4], in test [5] and in test [8] was “inactive” in each case. The Potency result in test [10], in [11], in [12], in test [14] and in [16] was “inactive” each time. Also, the outcome in test [13] and in [15] was inactive.
For `O[C@@H](COc1cccc2ncccc12)CN1CCN(C2c3ccccc3[C@@H]3[C@H](c4ccccc42)C3(F)F)CC1` (stereo not given in full), the Potency was 13.3 µM (active) in test [1], 16.8 µM (active) in test [2] and 26.6 µM (active) in test [4]. The Potency result in test [3], in [6], in [7], in test [19], in [8] and in test [18] was “inactive” each time. Further, the Potency entry in [10], in test [12], in test [14] and in test [16] was “inactive” throughout. In addition, the compound was called inactive in [13] and in [15].
As to `O=[N+]([O-])c1ccc(NCCO)c(OCCO)c1`, the Potency entry in [1], in test [2], in test [4], in test [20], in [5] and in [7] was “inactive” each time. In addition, the Potency entry in [18], in [9], in test [10], in [11], in test [12] and in test [14] was “inactive” throughout. Moreover, the Potency is 54.5 µM (active) in test [3] and 27.3 µM (active) in test [8]. In addition, the outcome in [13] and in test [15] was inactive.
Turning to `CC(C)CC(=O)C1C(=O)c2ccccc2C1=O`, the Potency in test [1] is 61.1 µM (active). Further, the Potency entry in [17], in test [3], in test [20], in [5], in test [6] and in test [7] was “inactive” throughout. In addition, the Potency entry in test [18], in test [9], in [12], in test [14] and in [16] was “inactive” throughout. Moreover, the compound was classed as inactive in test [13] and in [15].
